In PubChem BioAssay (EPA / NIEHS):
The source made the active and inactive calls. Rule for the calls: active = hit-call score of the fitted dose curve at least 0.9, where 1 is the maximum; inactive = score below 0.9.

Columns and labels:
[1] = read-out: Epidermal growth factor receptor (EGFR), EGFR (gene 1956); assay: BSK_hDFCGF_EGFR: BioMAP Diversity Plus: hDFCGF Assay for Epidermal growth factor receptor (EGFR) Biomarker Activity (AID 2283057); conditions: primary human foreskin fibroblasts; actives raise or lower the signal
How it was run: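 Cell-based multiplexed assay in primary human foreskin fibroblasts. EGFR is read by ELISA 24 h after treatment and compared with DMSO controls.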

[2] = read-out: Interleukin-8 (IL8), CXCL8 (gene 3576); assay: BSK_hDFCGF_IL8: BioMAP Diversity Plus: hDFCGF Assay for Interleukin-8 (IL8) Biomarker Activity (AID 2283058); conditions: primary human foreskin fibroblasts; actives raise or lower the signal
How it was run: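 IL-8 levels read by ELISA at 24 hours after dosing human skin fibroblast cultures. Parallel SRB staining assessed overt cytotoxicity, and gain or loss of signal was fitted against DMSO control.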

[3] = BSK_hDFCGF_Proliferation: Cell Proliferation Assessment in the BioMAP Diversity Plus: hDFCGF Assay (AID 2283059); conditions: primary human foreskin fibroblasts;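 note: curves fitted for both rise and fall of signal versus DMSO baseline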
How it was run: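 This proliferation readout used SRB total-protein staining of human foreskin fibroblasts […], normalized to DMSO with bidirectional curve fitting.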

[4] = BSK_hDFCGF_SRB: Viability Assessment in the BioMAP Diversity Plus: hDFCGF Assay (AID 2283061); conditions: primary human foreskin fibroblasts;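 note: cells exposed to compound for 24 h before the read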
How it was run: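 Viability was read as total protein: after 10% TCA fixation, wells were stained with 0.1% sulforhodamine B and read at 560 nm. Primary human foreskin fibroblasts were dosed for 24 h, with bidirectional fitting versus DMSO.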

[5] = read-out: TIMP metallopeptidase inhibitor 1 (TIMP1), TIMP1 (gene 7076); assay: BSK_hDFCGF_TIMP1: BioMAP Diversity Plus: hDFCGF Assay for TIMP metallopeptidase inhibitor 1 (TIMP1) Biomarker Activity (AID 2283062); conditions: primary human foreskin fibroblasts; actives raise or lower the signal
How it was run: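 TIMP-1 measured by ELISA 24 h after chemical dosing of primary human skin fibroblasts, with gain or loss fitted relative to DMSO. Parallel SRB staining (560 nm) monitored overt cytotoxicity.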

[6] = read-out: Monokine induced gamma interferon (MIG), CXCL9 (gene 4283); assay: BSK_hDFCGF_MIG: BioMAP Diversity Plus: hDFCGF Assay for Monokine induced gamma interferon (MIG) Biomarker Activity (AID 2283063); conditions: primary human foreskin fibroblasts; actives raise or lower the signal
How it was run: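 Human primary foreskin fibroblasts in the hDFCGF system, exposed to test chemical for 24 h; MIG measured by ELISA. Bidirectional curve fitting against DMSO negative control as activity baseline.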

[7] = read-out: Matrix Metallopeptidase 1 (MMP1), MMP1 (gene 4312); assay: BSK_hDFCGF_MMP1: BioMAP Diversity Plus: hDFCGF Assay for Matrix Metallopeptidase 1 (MMP1) Biomarker Activity (AID 2283064); conditions: primary human foreskin fibroblasts; actives raise or lower the signal
How it was run: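 Human foreskin fibroblasts exposed to chemical for 24 h; MMP1 detected by ELISA, with DMSO as baseline for bidirectional fitting.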

[8] = read-out: Vascular cell adhesion molecule 1 (VCAM1), VCAM1 (gene 7412); assay: BSK_hDFCGF_VCAM1: BioMAP Diversity Plus: hDFCGF Assay for Vascular cell adhesion molecule 1 (VCAM1) Biomarker Activity (AID 2283065); conditions: primary human foreskin fibroblasts; actives raise or lower the signal;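 for AC50: VCAM-1 protein level quantified by ELISA after 24 h chemical exposure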
How it was run: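 ELISA readout of VCAM-1 on human dermal fibroblast primary cultures, 24 h after chemical exposure. Gain or loss of signal fitted in both directions against DMSO baseline.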

[9] = read-out: Plasminogen activator inhibitor-1 (PAI1), SERPINE1 (gene 5054); assay: BSK_hDFCGF_PAI1: BioMAP Diversity Plus: hDFCGF Assay for Plasminogen activator inhibitor-1 (PAI1) Biomarker Activity (AID 2283066); conditions: primary human foreskin fibroblasts; actives raise or lower the signal
How it was run: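 Human skin fibroblast cultures receive chemical for 24 h before PAI-1 is measured by ELISA; signal changes are fitted bidirectionally against DMSO-treated wells.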

[10] = read-out: Interferon-gamma inducible Protein 10 (IP10), CXCL10 (gene 3627); assay: BSK_KF3CT_IP10: BioMAP Diversity Plus: KF3CT Assay for Interferon-gamma inducible Protein 10 (IP10) Biomarker Activity (AID 2283068); conditions: primary human keratinocytes with fibroblasts; actives raise or lower the signal
How it was run: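 Signal is secreted/surface IP-10 by ELISA in a human primary skin co-culture of keratinocytes and foreskin fibroblasts, taken 24 h post-dosing; DMSO served as negative control.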

[11] = BSK_KF3CT_SRB: Viability Assessment in the BioMAP Diversity Plus: KF3CT Assay (AID 2283069); conditions: primary human keratinocytes with fibroblasts;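 note: read 24 h after compound addition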
How it was run: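 Overt cytotoxicity is assessed as total protein by sulforhodamine B staining in parallel human skin co-cultures at 24 h after dosing. DMSO serves as negative control and baseline.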

[12] = read-out: Interleukin-1 alpha (IL1a), IL1A (gene 3552); assay: BSK_KF3CT_IL1a: BioMAP Diversity Plus: KF3CT Assay for Interleukin-1 alpha (IL1a) Biomarker Activity (AID 2283070); conditions: primary human keratinocytes with fibroblasts; actives raise or lower the signal
How it was run: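 Readout is IL-1a level by ELISA, compared bidirectionally with DMSO as baseline. Cells: human keratinocytes co-cultured with foreskin fibroblasts, harvested 24 h post-dose.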

[13] = read-out: Matrix Metallopeptidase 9 (MMP9), MMP9 (gene 4318); assay: BSK_KF3CT_MMP9: BioMAP Diversity Plus: KF3CT Assay for Matrix Metallopeptidase 9 (MMP9) Biomarker Activity (AID 2283074); conditions: primary human keratinocytes with fibroblasts; actives raise or lower the signal;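 for AC50: MMP9 protein level quantified by ELISA in the co-culture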
How it was run: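 Values come from bidirectional fitting relative to DMSO of MMP-9 levels, which were measured by ELISA. Measurements were taken 24 h after chemical dosing of a keratinocyte and foreskin fibroblast co-culture.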

[14] = read-out: urokinase plasminogen activator (uPA), PLAU (gene 5328); assay: BSK_KF3CT_uPA: BioMAP Diversity Plus: KF3CT Assay for urokinase plasminogen activator (uPA) Biomarker Activity (AID 2283075); conditions: primary human keratinocytes with fibroblasts; actives raise or lower the signal
How it was run: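 Values derive from bidirectional fitting against DMSO controls. Keratinocyte/foreskin fibroblast co-cultures received chemical; 24 h later uPA was detected by ELISA, with SRB total-protein staining in parallel wells for overt cytotoxicity.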

CD40, CD40 (gene 958) = assay: BSK_LPS_CD40: BioMAP Diversity Plus: LPS Assay for CD40 Biomarker Activity (AID 2283076); conditions: primary human HUVEC with PBMC; actives raise or lower the signal
How it was run: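 In the LPS system of human endothelial cells with peripheral blood mononuclear cells, CD40 levels were read by ELISA 24 h post-treatment. Signal changes in either direction were fitted against the DMSO baseline, with parallel SRB protein staining.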

[15] = BSK_LPS_SRB: Viability Assessment in the BioMAP Diversity Plus: LPS Assay (AID 2283079); conditions: primary human HUVEC with PBMC;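 note: total protein by sulforhodamine B absorbance as a cytotoxicity measure; measured one day after compound addition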
How it was run: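 SRB viability endpoint: cells fixed with 10% TCA, stained with 0.1% SRB, read at 560 nm, 24 h post-dose. HUVEC/PBMC co-culture; signal change in either direction scored relative to DMSO.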

[16] = read-out: Tumor necrosis factor (Homo sapiens) (UniProt P01375); assay: BSK_LPS_TNFa: BioMAP Diversity Plus: LPS Assay for Tumour Necrosis Factor alpha (TNFa) Biomarker Activity (AID 2283085); conditions: primary human HUVEC with PBMC; actives raise or lower the signal;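 for AC50: TNFa protein level quantified by ELISA in the co-culture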
How it was run: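 ELISA-based TNFa endpoint in a human endothelial–PBMC co-culture sampled 24 h post-exposure. Curves were fitted in both directions using DMSO as baseline of activity.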

[17] = read-out: Vascular cell adhesion molecule 1 (VCAM1), VCAM1 (gene 7412); assay: BSK_LPS_VCAM1: BioMAP Diversity Plus: LPS Assay for Vascular cell adhesion molecule 1 (VCAM1) Biomarker Activity (AID 2283086); conditions: primary human HUVEC with PBMC; actives raise or lower the signal
How it was run: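 Measured by ELISA: VCAM-1 in LPS-activated HUVEC/PBMC co-cultures 24 h after treatment. Values reflect bidirectional fitting with DMSO as baseline.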

[18] = read-out: Monokine induced gamma interferon (MIG), CXCL9 (gene 4283); assay: BSK_SAg_MIG: BioMAP Diversity Plus: SAg Assay for Monokine induced gamma interferon (MIG) Biomarker Activity (AID 2283092); conditions: primary human HUVEC with PBMC; actives raise or lower the signal
How it was run: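 Values reflect bidirectional fitting of ELISA-measured MIG against DMSO vehicle, taken 24 h after dosing of a co-culture of human umbilical vein endothelial cells and peripheral blood mononuclear cells.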

[19] = BSK_SAg_PBMCCytotoxicity: PBMC Cytotoxicity Assessment in the BioMAP Diversity Plus: SAg Assay (AID 2283093); conditions: primary human HUVEC with PBMC;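 note: PBMC viability measured as Alamar Blue reduction fluorescence at 546/580 nm; fitted both ways against DMSO so a hit may be loss or gain of signal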;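 for AC50: PBMC superantigen activated with SEB plus TSST-1 one hour after compound addition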
How it was run: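 Alamar Blue reduction (6 h, 546/580 nm) reports PBMC cytotoxicity after 90 h superantigen activation (SEB, TSST-1; 20 ng/mL final each) with 1 h compound pre-treatment. Gain or loss of signal fitted versus DMSO.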

Measured: AC50

Sequence of Tumor necrosis factor (Homo sapiens) (P01375 whole entry, looked up): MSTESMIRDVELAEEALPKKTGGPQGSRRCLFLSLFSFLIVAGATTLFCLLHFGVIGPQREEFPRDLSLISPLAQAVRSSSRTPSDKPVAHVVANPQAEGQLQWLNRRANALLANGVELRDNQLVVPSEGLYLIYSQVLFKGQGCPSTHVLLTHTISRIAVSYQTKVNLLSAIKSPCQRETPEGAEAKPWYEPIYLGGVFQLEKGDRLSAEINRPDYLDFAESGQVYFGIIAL

C=CC(=O)OCC(CC)CCCC (stereo not given)
active: [3] 30.3 µM | [4] 32.2 µM | [5] 27.5 µM | [6] 30.5 µM | [7] 30.4 µM | [8] 16 µM | [9] 20 µM | [12] 6.47 µM | [14] 0.016 µM | [17] 7.48 µM
inactive: all other assays above

O=[N+]([O-])O
inactive: all assays above

O=c1[nH]c(Cl)c(Cl)cc1Cl
inactive: all assays above

Cc1ccc(OP(=O)(Oc2ccc(C)cc2)Oc2ccc(C)cc2)cc1 (tested in a mixture with another compound)
active: [3] 20 µM | [4] 23.2 µM | [13] 13.6 µM | CD40, CD40 (gene 958) 7.66 µM | [15] 20 µM
inactive: all other assays above

Oc1cc(Cl)ccc1Cl
inactive: all assays above

Nc1ccc(-c2ccc(N)c(N)c2)cc1N
active: [8] 11.7 µM | [12] 15.8 µM | [13] 16.1 µM | [17] 20 µM
inactive: all other assays above

O=C(CCl)c1ccccc1
active: [2] 7.52 µM | [3] 1.4 µM | [4] 4.74 µM | [5] 5.12 µM | [6] 6.78 µM | [7] 9.79 µM | [8] 2.56 µM | [9] 6.44 µM | [10] 13.8 µM | [11] 30.9 µM | [12] 28.4 µM | [13] 18 µM | [14] 30 µM | CD40, CD40 (gene 958) 4.58 µM | [15] 15.2 µM | [16] 4.58 µM | [17] 3.68 µM | [18] 8.77 µM | [19] 4.68 µM
inactive: [1]
